From the supplement of paper PMC11634586
Counter-ions that a name gives are not always drawn. A number with no mark means an inactive call.

test system: NCI-H1688; assay: inhibition of cell viability relative to untreated control (fraction); higher = stronger growth inhibition, active = 0.5 or more; conditions: 30 µM; 24 h
Method in brief: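 After seeding at 3 × 10^3 cells/well in 96-well plates and a 24 h wait, NCI-H1688 small cell lung cancer cells received a natural compound library (TargetMol) at 30 µM for 24 h, kept at 37°C with 5% CO2. Triplicate readings of Cell Counting Kit-8 absorbance at 450 nm measured viability. Each value is the inhibition of cell viability as a fraction, derived from viability normalised to untreated cells.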

Compound | inhibition of cell viability
Oc1cc(O)c2c(c1)O[C@H](c1ccc(O)c(O)c1)[C@@H](O)C2 [Cianidanol] | 0.298
CC[C@H](C)C(=O)O[C@H]1CCC=C2C=C[C@H](C)[C@H](CC[C@@H]3C[C@@H](O)CC(=O)O3)[C@H]21 [Mevastatin] | 0.86 (active)
CC[C@@]1(O)C(=O)OCc2c1cc1n(c2=O)Cc2cc3cc(O)ccc3nc2-1 [Hydroxy Camptothecine] | 0.97 (active)
CC1(C)C(O[C@@H]2OC[C@@H](O)[C@H](O)[C@H]2O)CC[C@]23CC24CC[C@]2(C)[C@@H]([C@@]5(C)CC[C@@H](C(C)(C)O)O5)[C@H](O)C[C@@]2(C)C4C[C@@H](O[C@@H]2O[C@H](CO)[C@@H](O)[C@H](O)[C@H]2O)C13 (some centres not stated) [Astragaloside IV] | -0.0383
O=C1O[C@H]([C@H](O)CO)C([O-])=C1O.[Na+] [Sodium erythorbate] | 0.0513
CC1=C(/C=C/C(C)=C/C=C/C(C)=C/C=C/C=C(C)/C=C/C=C(C)/C=C/C2=C(C)CCCC2(C)C)C(C)(C)CCC1 [Beta-Carotene] | 0.426
CN[C@@H]1[C@H](O[C@H]2[C@H](O[C@H]3[C@H](O)[C@@H](O)[C@H](N=C(N)N)[C@@H](O)[C@@H]3N=C(N)N)O[C@@H](C)[C@]2(O)C=O)O[C@@H](CO)[C@H](O)[C@H]1O [Streptomycin sulfate] | -0.138
COc1ccc2cc1Oc1ccc(cc1)C[C@H]1c3c(cc4c(c3Oc3cc5c(cc3OC)CCN(C)[C@@H]5C2)OCO4)CCN1C [Cepharanthine] | 1.01 (active)
C[C@H](CCC(=O)O)[C@H]1CC[C@H]2[C@@H]3[C@H](O)C[C@@H]4C[C@H](O)CC[C@]4(C)[C@H]3C[C@H](O)[C@]12C [Cholic Acid] | -0.419
CC(=O)N[C@H]1[C@H]([C@H](O)[C@H](O)CO)OC(O)(C(=O)O)C[C@@H]1O (some centres not stated) [N-Acetylneuraminic acid] | -0.0072
CC(=O)OCC(=O)[C@@]1(O)CC[C@H]2[C@@H]3CCC4=CC(=O)CC[C@]4(C)[C@H]3C(=O)C[C@@]21C [Cortisone acetate] | -0.148
C[C@@H]1O[C@@H](O[C@@H]2[C@@H](O)[C@H](OCCc3ccc(O)c(O)c3)O[C@H](CO)[C@H]2OC(=O)/C=C/c2ccc(O)c(O)c2)[C@H](O)[C@H](O)[C@H]1O [Verbascoside] | 0.0855
CC(=O)O[C@]1(C)CC[C@@]23C[C@H]1C(C)(C)[C@@H]2CC[C@H]3C [Cedryl acetate] | -0.223
O=C(O)C1=C[C@@H](O)[C@@H](O)[C@H](O)C1 [Shikimic Acid] | 0.0707
CC1(C)CCC[C@](C)([C@H]2CC[C@]3(C)[C@@H]2[C@H](O)C[C@@H]2[C@@]4(C)CC[C@H](O)C(C)(C)[C@@H]4[C@H](O)C[C@]23C)O1 [Panaxtriol] | -0.0145
NC[C@@H]1O[C@H](O[C@H]2[C@@H](O)[C@H](O[C@@H]3[C@@H](O)[C@H](N)C[C@H](N)[C@H]3O[C@H]3O[C@H](CO)[C@@H](O)[C@H](O)[C@H]3N)O[C@@H]2CO)[C@H](N)[C@@H](O)[C@@H]1O [Paromomycin Sulfate] | -0.0298
CC[C@]1(O)C[C@@H]2CN(CCc3c([nH]c4ccccc34)[C@@](C(=O)OC)(c3cc4c(cc3OC)N(C)[C@H]3[C@@](O)(C(=O)OC)[C@H](OC(C)=O)[C@]5(CC)C=CCN6CC[C@]43[C@@H]65)C2)C1 [Vinblastine sulfate] | 0.764 (active)
COc1ccc(CCC(=O)c2c(O)cc(O[C@@H]3O[C@H](CO)[C@@H](O)[C@H](O)[C@H]3O[C@@H]3O[C@@H](C)[C@H](O)[C@@H](O)[C@H]3O)cc2O)cc1O [Neohesperidin Dihydrochalcone (Nhdc)] | -0.0245
O=C(O)c1cccnc1 [Nicotinic acid] | 0.0212

Compound | inhibition of cell viability
C[C@@H]1O[C@@H](O[C@H]2C(=O)c3c(O)cc(O)cc3O[C@@H]2c2ccc(O)c(O)c2)[C@H](O)[C@H](O)[C@H]1O [Astilbin] | -0.0142
C[C@]12CC[C@@H]3c4ccc(O)cc4CC[C@H]3[C@@H]1C[C@@H](O)[C@@H]2O [Estriol] | 0.0233
C[C@H](CC[C@@H](O[C@@H]1O[C@H](CO[C@@H]2O[C@H](CO)[C@@H](O)[C@H](O)[C@H]2O)[C@@H](O)[C@H](O)[C@H]1O[C@@H]1O[C@H](CO)[C@@H](O)[C@H](O)[C@H]1O)C(C)(C)O)[C@H]1CC[C@@]2(C)[C@@H]3CC=C4[C@@H](CC[C@H](O[C@@H]5O[C@H](CO[C@@H]6O[C@H](CO)[C@@H](O)[C@H](O)[C@H]6O)[C@@H](O)[C@H](O)[C@H]5O)C4(C)C)[C@]3(C)[C@H](O)C[C@]12C [Mogroside V] | 0.121
OC[C@H]1O[C@@H](O[C@@H]2OC=C[C@H]3[C@H](O)[C@@H]4O[C@]4(CO)[C@@H]23)[C@H](O)[C@@H](O)[C@@H]1O [Catalpol] | -0.0576
CC1C(=O)OC2C(O)C34C5CC(C(C)(C)C)C36C(OC(=O)C6O)OC4(C(=O)O5)C12O (configuration not stated) [Ginkgolide B] | -0.0261
N[C@H]1C(O)O[C@H](CO)[C@@H](O)[C@@H]1O (some centres not stated) [Glucosamine sulfate] | 0.381
CC(C)=CCC[C@](C)(O[C@@H]1O[C@H](CO)[C@@H](O)[C@H](O)[C@H]1O)[C@H]1CC[C@]2(C)[C@@H]1[C@H](O)C[C@@H]1[C@@]3(C)CC[C@H](O)C(C)(C)[C@@H]3[C@@H](O[C@@H]3O[C@H](CO)[C@@H](O)[C@H](O)[C@H]3O[C@@H]3O[C@@H](C)[C@H](O)[C@@H](O)[C@H]3O)C[C@]12C [Ginsenoside Re] | -0.0285
COc1ccc2cc1Oc1ccc(cc1)C[C@H]1c3cc(c(OC)cc3CCN1C)Oc1c(O)c(OC)cc3c1[C@H](C2)N(C)CC3 [(+)-Fangchinoline] | 0.984 (active)
COc1cc(C(C)=O)ccc1O [Acetovanillone] | 0.213
CC(C)=CCC[C@](C)(O[C@@H]1O[C@H](CO[C@@H]2O[C@H](CO)[C@@H](O)[C@H](O)[C@H]2O)[C@@H](O)[C@H](O)[C@H]1O)[C@H]1CC[C@]2(C)[C@@H]1[C@H](O)C[C@@H]1[C@@]3(C)CC[C@H](O[C@@H]4O[C@H](CO)[C@@H](O)[C@H](O)[C@H]4O[C@@H]4O[C@H](CO)[C@@H](O)[C@H](O)[C@H]4O)C(C)(C)[C@@H]3CC[C@]12C [Ginsenoside Rb1] | -0.0384
C[C@@H]1O[C@@H](OC[C@H]2O[C@@H](Oc3c(-c4ccc(O)c(O)c4)oc4cc(O)cc(O)c4c3=O)[C@H](O)[C@@H](O)[C@@H]2O)[C@H](O)[C@H](O)[C@H]1O [Rutin] | 0.272
O=c1[nH]cnc2c1ncn2[C@@H]1O[C@H](CO)[C@@H](O)[C@H]1O [Inosine] | 0.0115
CC[C@H](CC[C@@H](C)[C@H]1CC[C@H]2[C@@H]3CC=C4C[C@@H](O)CC[C@]4(C)[C@H]3CC[C@]12C)C(C)C [Beta-Sitosterol] | 0.185
O=c1c(-c2ccc(O[C@@H]3O[C@H](CO)[C@@H](O)[C@H](O)[C@H]3O)cc2)coc2cc(O)cc(O)c12 [Sophoricoside] | 0.495
CNC[C@H](O)c1ccc(O)c(O)c1 [Epinephrine bitartrate] | 0.0849
C=C1CC[C@H]2O[C@]2(C)CC[C@@H]2[C@@H]1CC2(C)C [Caryophyllene oxide] | -0.0678
CC(=O)[C@H]1CC[C@H]2[C@@H]3CCC4=CC(=O)CC[C@]4(C)[C@H]3CC[C@]12C [Progesterone] | -0.156
CCC(C)C(NC(=O)CNC(=O)C(CCC(N)=O)NC(=O)C1CCCN1C(=O)C(CC(=O)O)NC(=O)C(CCCNC(=N)N)NC(=O)C(NC(=O)C(NC(=O)C(N)CCCNC(=N)N)C(C)C)C(C)C)C(=O)NC(CCCNC(=N)N)C(=O)NC(C)C(=O)NC(Cc1c[nH]c2ccccc12)C(=O)NC(C(=O)NC(C)C(=O)NC(Cc1c[nH]c2ccccc12)C(=O)NC(CCCNC(=N)N)C(=O)NC(CC(N)=O)C(=O)NC(CCCNC(=N)N)C(=O)O)C(C)C (configuration not stated) [Lysozyme] | 0.471
